Activity calls are given as the source filed them. How the source made its calls: active means hit-call score of the fitted dose curve at least 0.9, where 1 is the maximum; inactive means score below 0.9.

The nature of assay [1]: ATG_E_Box_CIS: Attagene CIS-FACTORIAL HepG2 Assay for human Enhancer Box (E-box) (AID 2282936). To be noted: HepG2 E-box cis-reporter transcription, actives raise or lower the signal. Summed up: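 Cells: HepG2 (human liver), transient MRTU transfection. Exposure 24 h. RNA → oligo(dT) RT → PCR → 6-FAM label → HpaI → CE. Activity fitted both directions relative to DMSO.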
Assay [2] in a line: ATG_M_61_CIS: Attagene CIS-FACTORIAL HepG2 Assay for M61 Transcription Factor (Internal Marker) (AID 2282937). To be noted: HepG2 Attagene CIS-FACTORIAL M61 internal marker reporter; actives raise or lower the signal. An outline of the steps:
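Using transiently transfected HepG2 liver cells, reporter transcript levels were assessed 24 h post-dosing by RT-PCR and capillary electrophoresis. Changes in either direction were fitted relative to DMSO controls.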

Assay [3] in a line: ATG_EGR_CIS: Attagene CIS-FACTORIAL HepG2 Assay for human Early Growth Response 1 (EGR1) (AID 2282938). Particulars: HepG2 Attagene CIS-FACTORIAL EGR reporter mRNA; actives raise or lower the signal. An outline of the steps: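 Fluorescent capillary-electrophoresis signal of reporter cDNA fragments serves as read-out. HepG2 cells bear transiently transfected cis-promoter reporter units and are exposed 24 h; gain- or loss-of-signal is fitted against DMSO.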

Assay [4] is described as follows: ATG_M_19_CIS: Attagene CIS-FACTORIAL HepG2 Assay for M19 Transcription Factor (Internal Marker) (AID 2282939). Particulars: HepG2 Attagene CIS-FACTORIAL M19 internal marker reporter; actives raise or lower the signal. Summed up:
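Readout: fluorescent reporter-transcript fragments by capillary electrophoresis after RT-PCR. Human HepG2 liver cells carried transfected MRTU constructs reporting endogenous transcription-factor activity; exposure 24 h. Gain or loss of signal fitted relative to DMSO.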

The nature of assay [5]: ATG_ERE_CIS: Attagene CIS-FACTORIAL HepG2 Assay for Estrogen Response Element (ERE) (AID 2282940). Particulars: HepG2 ERE cis-reporter, Attagene RNA transcript; actives raise or lower the signal. Summed up: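 Readout: reporter mRNA induction by RT-PCR, FAM-labelled primer extension, HpaI digestion and capillary electrophoresis, 24 h after dosing transfected HepG2 cells. Endogenous transcription factors act on cis-element-regulated reporters. Gain or loss fitted against DMSO.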

A short description of assay [6]: ATG_Ets_CIS: Attagene CIS-FACTORIAL HepG2 Assay for human Erythroblast Transformation Specific (ETS) (AID 2282941). To be noted: HepG2 ETS cis-reporter transcription, actives raise or lower the signal. Summed up:
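After transient cis-reporter transfection, HepG2 cells receive test chemical for 24 h. Reporter mRNA levels, measured by RT-PCR and capillary electrophoresis fluorescence, are analysed bidirectionally relative to the DMSO baseline.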

Assay [7] concerns the target Hepatocyte nuclear factor 3-beta (Homo sapiens) (UniProt Q9Y261). As to the kind of experiment: ATG_FoxA2_CIS: Attagene CIS-FACTORIAL HepG2 Assay for human Forkhead box A2 (FOXA2) (AID 2282942). To be noted: HepG2 cis-reporter transcription factor activity, 24 h; actives raise or lower the signal. Summed up: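 Fluorescence signal of reporter cDNA fragments, separated by capillary electrophoresis, reflects endogenous transcription factor activity in transfected HepG2 after 24 h. Both increases and decreases fitted against DMSO.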

Assay [8] in a line: ATG_GATA_CIS: Attagene CIS-FACTORIAL HepG2 Assay for human GATA Binding Protein (AID 2282944). To be noted: HepG2 GATA cis-element reporter, Attagene multiplex mRNA; actives raise or lower the signal. An outline of the steps: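 Read-out: fluorescent reporter mRNA fragments resolved by capillary electrophoresis after RT-PCR. Human liver HepG2 cells carried transiently transfected cis-regulated reporter constructs; chemicals incubated 24 h; gain or loss of signal fitted relative to DMSO.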

Assay [9] can be described thus: ATG_GLI_CIS: Attagene CIS-FACTORIAL HepG2 Assay for human Zinc Finger Protein GLI1 (AID 2282945). To be noted: HepG2, Attagene cis-factorial reporter mRNA, GLI element; actives raise or lower the signal. An outline of the steps: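 Bidirectional curve fits relative to DMSO, using reporter mRNA levels from RT-PCR plus capillary electrophoresis. Cells were HepG2 transiently carrying cis-regulated reporter constructs, harvested 24 h after dosing.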

Assay [10] addresses Bile acid receptor (Homo sapiens) (UniProt Q96RI1). Kind of assay: ATG_IR1_CIS: Attagene CIS-FACTORIAL HepG2 Assay for human Nuclear Receptor Subfamily 1 Group H Member 4 (NR1H4), IR1 submotif (AID 2282946). Particulars: IR1 reporter transcription, actives raise or lower the signal. Summed up:
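Cells (human HepG2) carry transiently transfected cis-promoter reporter transcription units. Compounds are incubated 24 h, total RNA is reverse-transcribed and amplified, and labelled fragments are resolved by capillary electrophoresis. Curves use DMSO as baseline.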

A short description of assay [11]: ATG_M_32_CIS: Attagene CIS-FACTORIAL HepG2 Assay for M32 Transcription Factor (Internal Marker) (AID 2282949).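 Further: background control marker of the multiplexed CIS panel rather than a real target.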 To be noted: HepG2 Attagene cis-factorial M32 reporter, mRNA; actives raise or lower the signal. Summed up: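 HepG2 cells transiently transfected with multiplexed cis-regulated reporter units, dosed 24 h. Reporter mRNA quantified by RT-PCR, 6-FAM labelling, HpaI digestion and capillary electrophoresis; bidirectional fit vs DMSO.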

Assay [12] can be described thus: ATG_M_06_CIS: Attagene CIS-FACTORIAL HepG2 Assay for M06 Transcription Factor (Internal Marker) (AID 2282950). To be noted: HepG2 Attagene CIS-FACTORIAL M06 internal marker reporter; actives raise or lower the signal. An outline of the steps: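 Terse: HepG2, transient MRTU transfection (FuGene 6), 24 h dosing; total RNA, oligo(dT) RT, PCR, FAM label, HpaI cut, capillary electrophoresis; bidirectional fit vs DMSO baseline; background-control endpoint.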

Assay [13] concerns the target Hypoxia-inducible factor 1-alpha (Homo sapiens) (UniProt Q16665). As to the kind of experiment: ATG_HIF1a_CIS: Attagene CIS-FACTORIAL HepG2 Assay for human Hypoxia Inducible Factor 1 (HIF1A) (AID 2282951). Particulars: HepG2 Attagene cis-factorial HIF1a reporter transcription; actives raise or lower the signal. Summed up:
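Endogenous-TF cis reporter readout, human HepG2 cells, 24 h incubation; mRNA detected via RT-PCR and capillary electrophoresis fluorescence; DMSO-normalised bidirectional fitting.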

Assay [14] addresses Hepatocyte nuclear factor 6 (Homo sapiens) (UniProt Q9UBC0). Kind of assay: ATG_HNF6_CIS: Attagene CIS-FACTORIAL HepG2 Assay for human Hepatocyte Nuclear Factor 6 (HNF6) (AID 2282952). To be noted: HepG2 Attagene cis-factorial HNF6 reporter transcription; actives raise or lower the signal. Summed up: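 HepG2 cells transiently transfected with cis-element-driven multiple reporter transcription units, dosed 24 h; reporter mRNA quantified by RT-PCR, FAM primer extension, HpaI digestion and capillary electrophoresis; bidirectional fit versus DMSO baseline.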

Assay [15] deals with Heat shock factor protein 1 (Homo sapiens) (UniProt Q00613). Kind of assay: ATG_HSE_CIS: Attagene CIS-FACTORIAL HepG2 Assay for human Heat Shock Transcription Factor 1 (HSE) (AID 2282953). To be noted: HepG2 HSE cis-reporter, Attagene RNA transcription; actives raise or lower the signal. Summed up:
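Read-out: fluorescence of reporter-specific RT-PCR fragments separated by capillary electrophoresis. HepG2 carrying transfected cis-element reporter units; 24 h dosing; activity fitted in both directions relative to DMSO baseline.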

Assay [16] is described as follows: ATG_MRE_CIS: Attagene CIS-FACTORIAL HepG2 Assay for human Metal Responsive Element (MRE) (AID 2282954). Particulars: HepG2 MRE cis-reporter transcription, Attagene multiplex; actives raise or lower the signal. An outline of the steps:
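Transient MRTU transfection of HepG2 (FuGene 6); 24 h dosing; total RNA → oligo(dT) RT, PCR, 6-FAM primer extension, HpaI cut, CE. Bidirectional fit vs DMSO.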

Assay [17] can be described thus: ATG_FoxO_CIS: Attagene CIS-FACTORIAL HepG2 Assay for human Forkhead box O (FoxO) (AID 2282943). Particulars: HepG2 Attagene cis-reporter, FoxO element, mRNA; actives raise or lower the signal. An outline of the steps:
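Human hepatoma HepG2 cells carry transiently introduced reporter transcription units controlled by cis promoter elements. Chemical treatment lasted 24 h, and mRNA signal was compared with DMSO.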

A short description of assay [18]: ATG_GRE_CIS: Attagene CIS-FACTORIAL HepG2 Assay for human Glucocorticoid Response Elements (GRE) (AID 2282947). Particulars: HepG2 GRE cis-reporter, Attagene multiplex mRNA; actives raise or lower the signal. Summed up:
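Transient MRTU transfection of human HepG2 liver cells; cis-regulated reporters report endogenous factors. 24 h dosing → RNA isolation → RT-PCR → 6-FAM primer extension → HpaI cut → CE fragment analysis. Bidirectional fit, DMSO negative control.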

Assay [19] is described as follows: ATG_ISRE_CIS: Attagene CIS-FACTORIAL HepG2 Assay for human Interferon Regulatory Factor 1 (IRF1) binding to an Interferon-Stimulated Response Element (ISRE) (AID 2282948). To be noted: HepG2 ISRE cis-reporter (Attagene), mRNA transcription readout; actives raise or lower the signal. An outline of the steps:
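Quantitation relies on labelled RT-PCR fragments separated by capillary electrophoresis. Human HepG2 cells bearing cis-promoter reporter constructs were treated 24 h; DMSO served as baseline for bidirectional fitting.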

Chain of Hypoxia-inducible factor 1-alpha (Homo sapiens) (Q16665 whole entry, looked up): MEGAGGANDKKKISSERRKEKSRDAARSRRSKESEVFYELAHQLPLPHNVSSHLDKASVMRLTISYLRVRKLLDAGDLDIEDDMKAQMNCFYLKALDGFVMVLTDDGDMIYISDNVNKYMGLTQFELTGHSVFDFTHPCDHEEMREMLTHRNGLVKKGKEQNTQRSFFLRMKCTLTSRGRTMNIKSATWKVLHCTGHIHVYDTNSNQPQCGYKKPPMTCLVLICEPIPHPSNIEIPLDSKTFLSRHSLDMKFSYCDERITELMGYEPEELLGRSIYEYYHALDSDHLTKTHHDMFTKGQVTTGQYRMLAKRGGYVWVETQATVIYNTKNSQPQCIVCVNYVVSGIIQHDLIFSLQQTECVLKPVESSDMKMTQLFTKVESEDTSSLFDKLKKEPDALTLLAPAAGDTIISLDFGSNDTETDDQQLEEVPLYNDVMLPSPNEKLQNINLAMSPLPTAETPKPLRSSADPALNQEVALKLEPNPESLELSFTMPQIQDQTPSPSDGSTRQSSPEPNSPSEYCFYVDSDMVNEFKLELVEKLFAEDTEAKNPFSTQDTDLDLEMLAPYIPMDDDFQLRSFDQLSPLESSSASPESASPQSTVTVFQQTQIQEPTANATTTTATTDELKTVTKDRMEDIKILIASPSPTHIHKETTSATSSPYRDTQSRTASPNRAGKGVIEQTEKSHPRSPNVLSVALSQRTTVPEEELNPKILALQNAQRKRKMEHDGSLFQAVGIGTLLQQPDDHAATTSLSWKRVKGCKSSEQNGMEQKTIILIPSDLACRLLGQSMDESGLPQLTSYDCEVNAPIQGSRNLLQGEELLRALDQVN
Chain of Hepatocyte nuclear factor 3-beta (Homo sapiens) (Q9Y261 whole entry, looked up, the tested form may be a part): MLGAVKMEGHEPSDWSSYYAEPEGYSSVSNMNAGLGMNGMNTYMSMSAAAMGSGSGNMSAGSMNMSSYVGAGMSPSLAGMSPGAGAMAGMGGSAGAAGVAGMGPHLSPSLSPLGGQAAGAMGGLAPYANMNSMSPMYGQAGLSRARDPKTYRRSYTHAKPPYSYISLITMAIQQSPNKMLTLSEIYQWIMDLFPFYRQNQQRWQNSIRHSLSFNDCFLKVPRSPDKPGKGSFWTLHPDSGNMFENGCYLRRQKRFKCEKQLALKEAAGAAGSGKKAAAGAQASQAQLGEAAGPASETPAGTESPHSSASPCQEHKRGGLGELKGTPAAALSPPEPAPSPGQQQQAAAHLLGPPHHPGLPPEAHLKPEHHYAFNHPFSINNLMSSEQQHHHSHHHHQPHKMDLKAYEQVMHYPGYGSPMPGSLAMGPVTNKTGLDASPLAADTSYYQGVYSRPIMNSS
Chain of Bile acid receptor (Homo sapiens) (Q96RI1 whole entry, looked up, the tested form may be a part): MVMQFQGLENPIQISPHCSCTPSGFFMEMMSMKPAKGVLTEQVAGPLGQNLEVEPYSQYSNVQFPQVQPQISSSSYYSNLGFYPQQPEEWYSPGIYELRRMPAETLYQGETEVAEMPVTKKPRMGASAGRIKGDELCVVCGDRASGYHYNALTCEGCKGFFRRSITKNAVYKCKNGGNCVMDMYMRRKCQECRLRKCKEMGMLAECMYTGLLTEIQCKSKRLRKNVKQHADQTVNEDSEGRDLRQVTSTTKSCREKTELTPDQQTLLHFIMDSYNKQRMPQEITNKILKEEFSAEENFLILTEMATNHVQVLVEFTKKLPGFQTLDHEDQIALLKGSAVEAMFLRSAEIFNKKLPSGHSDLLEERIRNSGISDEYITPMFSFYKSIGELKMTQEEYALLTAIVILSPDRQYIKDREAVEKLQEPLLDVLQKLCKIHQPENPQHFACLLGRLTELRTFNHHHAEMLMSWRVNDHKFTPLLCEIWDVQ
Chain of Heat shock factor protein 1 (Homo sapiens) (Q00613 whole entry, looked up, the tested form may be a part): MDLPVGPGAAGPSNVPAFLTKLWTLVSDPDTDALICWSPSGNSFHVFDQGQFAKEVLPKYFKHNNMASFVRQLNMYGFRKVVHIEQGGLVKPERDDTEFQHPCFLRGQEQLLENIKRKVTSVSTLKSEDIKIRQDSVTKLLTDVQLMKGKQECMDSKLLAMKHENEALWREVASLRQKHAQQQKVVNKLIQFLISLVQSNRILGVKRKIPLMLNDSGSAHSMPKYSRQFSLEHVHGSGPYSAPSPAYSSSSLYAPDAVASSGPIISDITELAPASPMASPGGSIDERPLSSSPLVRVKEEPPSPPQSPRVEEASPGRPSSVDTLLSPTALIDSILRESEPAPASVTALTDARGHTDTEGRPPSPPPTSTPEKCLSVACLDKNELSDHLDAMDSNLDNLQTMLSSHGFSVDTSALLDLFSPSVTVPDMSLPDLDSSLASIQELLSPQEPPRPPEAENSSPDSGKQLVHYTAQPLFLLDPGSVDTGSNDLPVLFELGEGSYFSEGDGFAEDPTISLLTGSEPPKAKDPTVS
Chain of Hepatocyte nuclear factor 6 (Homo sapiens) (Q9UBC0 whole entry, looked up): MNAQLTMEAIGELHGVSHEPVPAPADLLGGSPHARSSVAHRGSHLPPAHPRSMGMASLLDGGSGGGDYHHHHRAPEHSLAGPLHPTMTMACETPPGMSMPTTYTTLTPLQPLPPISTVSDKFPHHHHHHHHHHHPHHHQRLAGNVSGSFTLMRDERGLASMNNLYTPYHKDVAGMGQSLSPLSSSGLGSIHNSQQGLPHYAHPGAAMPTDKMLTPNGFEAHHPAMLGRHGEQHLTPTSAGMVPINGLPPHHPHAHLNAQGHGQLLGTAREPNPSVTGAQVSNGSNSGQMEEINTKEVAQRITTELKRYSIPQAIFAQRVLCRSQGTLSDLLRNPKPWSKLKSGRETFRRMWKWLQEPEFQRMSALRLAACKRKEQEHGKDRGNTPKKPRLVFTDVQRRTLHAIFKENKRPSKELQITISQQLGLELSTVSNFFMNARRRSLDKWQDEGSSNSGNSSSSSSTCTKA

Take `CCCCc1ccc(Cl)cc1`: the result in [1], in [2], in assay [3], in assay [4], in [5] and in [6] was inactive. Moreover, the compound was classed as inactive in assay [7], in assay [8], in assay [9], in assay [10], in [11] and in [12]. Besides, the compound was called inactive in assay [13], in [14], in [15] and in assay [16].

As for `CCCC1CCCC(=O)O1` (stereo unspecified), the compound was called inactive in [2], in [3], in assay [4], in assay [6], in [7] and in [17]. Moreover, the compound was called inactive in assay [8], in [9], in assay [18], in [19], in assay [11] and in [12]. In addition, the call in assay [14], in assay [15] and in assay [16] was inactive. The half-maximal activity concentration (AC50) in assay [5] is 21.3 µM (active).

Turning to `[Cl][Eu]([Cl])[Cl]`, the outcome in [1], in assay [2], in assay [4], in [6], in assay [7] and in [17] was inactive. Besides, the result in assay [8], in [9], in assay [10], in assay [18], in assay [11] and in assay [12] was inactive. For the same compound, the outcome in assay [13], in assay [14], in assay [15] and in [16] was inactive. Besides, in assay [5], the AC50 is 51.6 µM (active).

`CC/C=C\C/C=C\C/C=C\CCCCCCCC(=O)OC`: the result in assay [2], in assay [4], in assay [6], in [7], in assay [8] and in assay [9] was inactive. Moreover, the result in assay [18], in assay [19], in assay [11], in assay [12], in [14] and in assay [16] was inactive. Also, the AC50 was 38.9 µM (active) in assay [5]; 158 µM (active) in assay [17]; 25.7 µM (active) in assay [10]; 34 µM (active) in assay [13]; 74.9 µM (active) in [15].

On to `CCCCCCCCCC[N+](C)(CCCCCCCCCC)CCC[Si](OC)(OC)OC`, for which the AC50 in [1] was 17.8 µM (active); in assay [3], 7.33 µM (active); in [4] it was 17.8 µM (active); in [7], 17.7 µM (active); in assay [8] it was 14.1 µM (active); in assay [18], 18.4 µM (active). Further, the AC50 is 20.2 µM (active) in assay [11] and 11 µM (active) in assay [14]. Moreover, the compound was classed as inactive in assay [2], in [5], in assay [6], in assay [17], in [9] and in assay [12]. For the same compound, the call in assay [13], in assay [15] and in assay [16] was inactive.

Regarding `CC1=CCC2CC1C2(C)C` (stereo unspecified), the outcome in assay [1], in assay [2], in [3], in assay [4], in assay [5] and in assay [6] was inactive. The compound was classed as inactive in assay [7], in assay [17], in assay [8], in [9], in assay [19] and in [12]. Also, the compound was classed as inactive in assay [13], in assay [14], in assay [15] and in [16].

In the case of `Nc1ccnc(=O)[nH]1`, the result in [1], in [2], in assay [3], in assay [4], in [5] and in [6] was inactive. Also, the compound was called inactive in [7], in assay [17], in assay [8], in assay [9], in assay [18] and in [19]. Besides, the compound was called inactive in assay [11], in [12], in [13], in assay [14] and in [16].

For the origin of these results see PubChem BioAssay (EPA / NIEHS).
